About 83,000 compounds went through this panel and 20% of them were active in at least one assay; those are over-represented in the sample as a whole.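 Negative percent growth values reflect cell death: -40 means 40% of the cells present at the start died, and -100 means all died.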 A number with no mark means an inactive call. Active and inactive are the calls of the source. The calls were made as follows: active = growth percent below 10; inactive = the rest.
Tests used:
Assay in all cases: NCI-60 one-dose screen, 48 h (100 = growth as untreated, 0 = no growth, -100 = all killed)
Settings in all cases: 10 µM unless noted
HCT-15 colon = tested on: HCT-15 colon
HT29 colon = tested on: HT29 colon
SNB-75 CNS = tested on: SNB-75 CNS
SNB-19 CNS = tested on: SNB-19 CNS
U251 CNS = tested on: U251 CNS
PC-3 prostate = tested on: PC-3 prostate
SK-MEL-5 melanoma = tested on: SK-MEL-5 melanoma
UACC-62 melanoma = tested on: UACC-62 melanoma
LOX IMVI melanoma = tested on: LOX IMVI melanoma
SK-MEL-28 melanoma = tested on: SK-MEL-28 melanoma

| Structure (SMILES) | growth (HCT-15 colon) | growth (HT29 colon) | growth (SNB-75 CNS) | growth (SNB-19 CNS) | growth (U251 CNS) | growth (PC-3 prostate) | growth (SK-MEL-5 melanoma) | growth (UACC-62 melanoma) | growth (LOX IMVI melanoma) | growth (SK-MEL-28 melanoma) |
| --- | --- | --- | --- | --- | --- | --- | --- | --- | --- | --- |
| O=C1/C(=C\c2cn(CC(O)CN3CCCCC3)c3ccccc23)c2ccccc2N1c1c(Cl)cccc1Cl (stereo not given) | -72.8% (active) | -85% (active) | -98.6% (active) | -71.2% (active) | -93.8% (active) | -88.7% (active) | -100% (active) | -84% (active) | -85.1% (active) | -94.4% (active) |
| O=C(Nc1cccc2ccccc12)c1cc2ccccc2cc1O | 19.1% | 68.9% | 12.8% | 22.9% | 8.21% (active) | 2.08% (active) | -57.3% (active) | 17.4% | 13.7% | 45.7% |
| O=C(Nc1cccc(F)c1)c1cc(=O)[nH]c2cc(Br)ccc12 | 28.6% | 9.92% (active) | 43.7% | 54.7% | 36% | 43.8% | 32% | 34.4% | 43.1% | 62.3% |
| CCCN1CC(c2ccc(OC)c(OC)c2)=C(c2cn(C(=O)OCC)c3ccccc23)C1=O | 25.9% | 14.5% | -14.1% (active) | 50.3% | 46.7% | 32.4% | 22.9% | 18.3% | 49.6% | 73.1% |
| COc1cc(-c2nc(SCCC(C)C)nc(Nc3ccc(S(N)(=O)=O)cc3)c2C#N)cc(OC)c1OC | 14% | 2.83% (active) | 47.6% | 54.3% | 31.5% | 9.42% (active) | 37.4% | 45.7% | 5.65% (active) | 59.1% |
| CCCCCC1CCCCN1C(=O)OCCCC (stereo not given) | 101% | 103% | 81.4% | 105% | 104% | 111% | 99.4% | 76.4% | 94.7% | 116% |
| NC1=NC(=O)NC1(c1ccccc1)c1ccccc1 | 97.5% | 111% | 89.9% | 98.9% | 97.4% | 94.3% | 95.9% | 101% | 91.3% | 109% |
| Cc1nc(Cl)cc(N(c2cc(Cl)nc(C)n2)c2ncc(C(=O)Nc3c(C)cccc3Cl)s2)n1 | 59.4% | 20.4% | -30.3% (active) | 72.9% | 54.6% | 32.4% | 46.2% | 53.3% | 14.2% | 78% |
| O=C1CC(c2ccccc2)Cc2nc3ccc(Cl)cc3cc21 (stereo not given) | 13.9% | 4.39% (active) | 29.7% | 24.9% | 18.8% | 27.7% | -14.3% (active) | 29.3% | 29.7% | 50.6% |
| O=S(=O)(c1ccc(N/N=C\c2ccccc2Cl)cc1)c1ccc(N/N=C/c2ccccc2Cl)cc1 | 73.7% | 79.2% | 61.5% | 90.4% | 90.1% | 54.7% | 97.1% | 73.2% | 95.1% | 94.2% |
| CCOC(=O)CCC[P+](c1ccccc1)(c1ccccc1)c1ccccc1 | 102% | 70.2% | 86.8% | 96% | 52.6% | 69.5% | 48.5% | 65% | 83% | 83.8% |
| CCN(CC)c1ccc2cc(C(Nc3ccc(C)cc3)c3nnnn3C(C)(C)C)c(=O)oc2c1 (stereo not given) | 98.3% | 94.8% | 77.6% | 87.8% | 89.2% | 73.7% | 83.4% | 71.7% | 94.8% | 106% |
| COc1ccc(OC)c(NC=O)c1 | 103% | 99.4% | 100% | 106% | 88.2% | 105% | 110% | 99.7% | 100% | 115% |
| Ic1ccc2[nH]cc(SSc3c[nH]c4ccc(I)cc34)c2c1 | 15.6% | 32% | 46.6% | 13.3% | 18.3% | 7.98% (active) | 86.6% | 45.4% | 4.6% (active) | 40.9% |
| O=C(O)CC1CCCCC1c1ccccc1 (stereo not given) | 97.8% | 101% | 106% | 106% | 105% | 90% | 105% | 102% | 103% | 119% |
| O=C(Nc1ccc(F)cc1)c1ccccc1 | 96.6% | 114% | 106% | 101% | 102% | 108% | 101% | 90.8% | 105% | 101% |
| O=C1NC(=O)C(Cc2ccc(OCc3ccc(-c4cc(F)c(F)c(F)c4)cc3)cc2)S1 (stereo not given) | 88.2% | 107% | 83.2% | 93.5% | 86.1% | 71.4% | 76.5% | 56.2% | 77.4% | 102% |
| CCN(CC)CCSC(=O)C(O)(c1ccccc1)C1CCCC1 (stereo not given) | 98.6% | 114% | 95.2% | 111% | 108% | 96.9% | 117% | 86.9% | 90.3% | 87% |
| FC(F)(F)c1ccc2c(c1)Sc1ccccc1N2 | 92.2% | 102% | 89% | 95.9% | 91.5% | 93.9% | 98.1% | 85.3% | 104% | 110% |
| CN(C)CCCNc1nc(-c2cccc(C(Cl)(Cl)Cl)c2)nc(C(Cl)(Cl)Cl)n1 | 108% | 94.9% | 83.1% | 102% | 105% | 98.4% | 103% | 99.6% | 87.7% | 103% |
| CC(C)[C@H]1CCC2=C3CC[C@]45OC(=O)[C@@]6(CCC(C)(C)C[C@H]64)CC[C@@]5(C)[C@]3(C)CC[C@@]21C | 85.8% [100 µM] | 42.2% [100 µM] | 30.4% [100 µM] | 71.6% [100 µM] | 66.5% [100 µM] | 39.3% [100 µM] | 42.6% [100 µM] | 59.3% [100 µM] | 78.8% [100 µM] | 87.4% [100 µM] |
| Cc1ccc(C2=C/C(=C/c3ccc(Br)cc3)C(=O)N2CCc2ccc(S(N)(=O)=O)cc2)cc1 | 99.8% | 106% | 60.9% | 89.7% | 95.5% | 88% | 94.7% | 78.7% | 99.6% | 104% |
| O=C(N/N=C/c1ccc([N+](=O)[O-])cc1)c1ccc(Br)o1 | 94.5% | 106% | 105% | 90.2% | 101% | 87.1% | 95.8% | 99.6% | 98% | 110% |
| COc1cc(OC)c(/C=C/C(=O)c2c(N)cc(OC)cc2OC)c(OC)c1 | 21.2% | 3.5% (active) | 23.5% | 27.9% | 11.9% | 11.8% | 17% | 9.68% (active) | 23.2% | 61% |
| C=C(CN=[N+]=[N-])[C@@H]1CC[C@]2(C)[C@H](CC[C@@H]3[C@H]4[C@H]5OC(=O)[C@@]4(CCC5(C)C)CC[C@]32C)[C@@]1(C)CCC#N | 87.6% [100 µM] | 61.7% [100 µM] | 89.6% [100 µM] | 90.5% [100 µM] | 79.6% [100 µM] | 45.3% [100 µM] | 41.5% [100 µM] | 57.7% [100 µM] | 69.3% [100 µM] | 98.4% [100 µM] |
| O=c1c2c3c(sc2n2cnnc2n1Cc1ccccc1)CCCC3 | 93.4% | 100% | 111% | 99% | 102% | 99.7% | 98% | 91.8% | 97.6% | 116% |

Reference: PubChem BioAssay (NCI)
